PubChem BioAssay (EPA / NIEHS)
The source made the active and inactive calls. Rule for the calls: active = hit-call score of the fitted dose curve at least 0.9, where 1 is the maximum; inactive = score below 0.9.

Read-out: Glutathione S-transferase M3 (GSTM3), GSTM3 (gene 2947)
Assay: LTEA_HepaRG_GSTM3: Life Technologies and Expression Analysis (LTEA) Assay for Glutathione S-transferase M3 (GSTM3) using HepaRG (AID 2283501)
Settings: mRNA level, 48 h; actives raise or lower the signal
Method: LTEA_HepaRG is a cell based, multiplexed-readout assay that uses HepaRG, a human liver cell line, with measurements taken at 48 hours after chemical dosing on a 96-well plate.LTEA_HepaRG_GSTM3 is one of 102 assay component(s) measured in the LTEA HepaRG cell culture assay. It is a marker of Oxidative Stress.Data from the assay component LTEA_HepaRG_GSTM3 was analyzed into 1 endpoint. This assay endpoint, LTEA_HepaRG_GSTM3, was analyzed with bidirectional fitting relative to DMSO as the negative control and baseline of activity. Using a type of inducible reporter, measures of mRNA induction for gain or loss-of-signal activity can be used to understand regulation of transcription factor activity. To generalize the intended target to other relatable targets, this assay endpoint is annotated to the transferase intended target family, where the subfamily is alkyl and aryl transferase.
A total of 1060 chemcials from the ToxCast library were tested in eight-point concentration-response experiments. Cell culture and cytotoxicity assays were conducted at Thermo Fisher Scientific's Custom Services facility (Madison, WI). A single lot of human HepaRG cells (Thermo Fisher Scientific, Frederick, MD) was used for the cell culture experiments. 96-well format collagen type I coated plates of human HepaRG cells were prepared using established methods. Briefly, cryopreserved HepaRG cells were thawed, plated at a density of approximately 100,000 cells/well in HepaRG Thaw, Plate, and General Purpose media (HPRG770, Thermo Fisher Scientific), and incubated for 48 hours. 0.5% DMSO was selected as vehicle control to balance the requisite need of DMSO in HepaRG cultures to maintain differentiation (for example, baseline metabolism, proportions of hepatocytes vs. cholangiocytes), while enabling further hepatic receptor pathway activation (for example, PXR and CAR) in response to chemical exposure. 48 hours after plating, the culture medium was replaced with HepaRG Serum-Free Incudtion Media. Cells were exposed to each test chemical in duplicate and maintained in CO2 incubators for another 48 hours. Chemical plates were thawed to room temperature and 200x concentrations of treatment groups were prepared. 8-point conentration-reponse curves were made with the highest exposure at 100 uM, followed by half-log dilutions, all in 0.5% DMSO. Each test plate contained variouse controls, induction positive controls (1mM phenobarbital), cytotoxicity positive controls ([…] aflatoxin B1), vehicle controls (0.5% DMSO), and total lysis controls (0.5% DMSO). Cell morphology images were taken using an Essen IncuCyte FLR automated microscope, with six 96-well plates imaged in about 24 minutes. Images were captured and exported and JPEG files. Spent culture media was transfered to black-well plates for the LDH assay, and remaining media was sorted at -80 C for later use. Cells were treated with RLT buffer and frozen until shipped for gene expression analysis. Total RNA was isolated from the cell suspension in 75 uL of Buffer RLT (Qiagen, Germantown, MD 20874) by Quintiles/Expression Analysis (Durham, NC) using a custom isolation procedure. Total RNA from each plate well was transferred to a preamplification plate. Fluidigm's 96.96 Dynamic ArrayTM (Fluidigm, Amsterdam, the Netherlands) technology was used for gene expression analyses by quantitative reverse transcription polymerase chain reaction (qRT-PCR, performed by Quintiles/Expression Analysis, Durham, NC)89. Standard TaqManTM Assays (Applied Biosystems/ThermoFisher Scientific, Foster City, CA) were used to assess the expression of 93 genes selected based on their selectivity and sensitivity to important hepatic receptors known to be modulated by environmental chemicals; importance in human hepatocyte functionality; and hepatotoxicity. […]

Row | SMILES | outcome | AC50
1 | O=C(O)c1cccc(C[C@@H]2COc3ccc(OCc4nc5cc(F)ccc5s4)cc3[C@@H]2O)c1 | inactive | –
2 | CCCCCCCCN(C)C | inactive | –
3 | C=CN1CCCC1=O | inactive | –
4 | O=S(=O)(O)c1ccc(N=Nc2c(O)ccc3cc(S(=O)(=O)O)ccc23)cc1 | inactive | –
5 | CCCCCCCC/C=C\CCCCCCCC(=O)OC[C@@H](O)[C@H]1OC[C@H](O)[C@H]1O | inactive | –
6 | Nc1ccn([C@@H]2O[C@H](CO)[C@@H](O)[C@@H]2O)c(=O)n1 | inactive | –
7 | Cc1nccn1-c1ccc(Sc2cccc(C3(C(N)=O)CCOCC3)c2)cc1 | – | 23.8 µM (active)
8 | CCCC(CCC)C(=O)O | inactive | –
9 | CCCCC(CC)C(=O)OCCOCCOCCOC(=O)C(CC)CCCC (stereo not given) | inactive | –
10 | CCc1ccc(O)c(C(C)(C)C)c1 | inactive | –
11 | CCCCCCCCCC | inactive | –
12 | NC(=O)N1c2ccccc2C=Cc2ccccc21 | inactive | –
13 | CCCCCOC(C)=O | inactive | –
14 | CNC(C)=O | inactive | –
15 | NC(=O)NN=Cc1ccc([N+](=O)[O-])o1 | inactive | –
16 | Cc1ccc(S(=O)(=O)NC(=O)NN2CCCCCC2)cc1 | inactive | –
17 | CC(C)CC(C)O (stereo not given) | inactive | –
18 | CCCCOC(=O)c1ccccc1 | inactive | –
19 | CCN(CC)C(=S)SSC(=S)N(CC)CC | inactive | –
20 | COc1cc2c(c(OC)c1OC)-c1ccc(OC)c(=O)cc1[C@@H](NC(C)=O)CC2 | inactive | –

Row | SMILES | outcome | AC50
21 | O=C(O)c1cccc(C(=O)O)c1 | inactive | –
22 | OC[C@H]1O[C@@H]2O[C@H]3[C@H](O)[C@@H](O)[C@@H](O[C@H]4[C@H](O)[C@@H](O)[C@@H](O[C@H]5[C@H](O)[C@@H](O)[C@@H](O[C@H]6[C@H](O)[C@@H](O)[C@@H](O[C@H]7[C@H](O)[C@@H](O)[C@@H](O[C@H]1[C@H](O)[C@H]2O)O[C@@H]7CO)O[C@@H]6CO)O[C@@H]5CO)O[C@@H]4CO)O[C@@H]3CO | inactive | –
23 | CCOC(N)=O | inactive | –
24 | CCCc1ccccc1 | inactive | –
25 | COc1cc(C(C)C)c2c(c1)S(=O)(=O)N(COc1cc(=O)n3cccc(OCCN4CCCCC4)c3n1)C2=O | inactive | –
26 | O=C(O)c1ccc2c(c1)nc(C(=O)NC1CCN(C3CC3)CC1)n2Cc1cc(-c2ccc(Cl)s2)on1 | inactive | –
27 | C=CCc1cc(S(=O)(=O)c2ccc(O)c(CC=C)c2)ccc1O | inactive | –
28 | c1ccc2cc3ccccc3cc2c1 | inactive | –
29 | OC[C@H]1O[C@@](CO)(O[C@H]2O[C@H](CO)[C@@H](O)[C@H](O)[C@H]2O)[C@@H](O)[C@@H]1O | inactive | –
30 | CCCCCCCCCCCCCCCCOS(=O)(=O)O | inactive | –
31 | CC(C)CCCCCCOC(=O)C1CCCCC1C(=O)OCCCCCCC(C)C (stereo not given) | inactive | –
32 | OC(CCl)CCl | inactive | –
33 | OC(Cn1cncn1)(Cn1cncn1)c1ccc(F)cc1F | inactive | –
34 | O=C(NO)C1(NS(=O)(=O)c2ccc(Oc3ccc(F)cc3)cc2)CCOCC1 | inactive | –
35 | C[C@@H](Oc1ccc(CNC(=O)c2cccnc2Oc2ccc3c(c2)OCO3)c(F)c1)C(=O)O | inactive | –
36 | O=C(O)[C@H](O)[C@@H](O)C(=O)O | inactive | –
37 | OCC(CO)(CO)CO | inactive | –
38 | Cc1nc(-c2ccccn2)ncc1C(=O)Nn1cc(C)c2cc(F)ccc21 | inactive | –
39 | COCc1nnc(-c2ccc[n+]([O-])c2)n1-c1c(Cl)c(Cl)cc2[nH]c(=O)c(=O)[nH]c12 | inactive | –
40 | CC[C@H](C)C(=O)O[C@H]1C[C@H](O)C=C2C=C[C@H](C)[C@H](CC[C@@H](O)C[C@@H](O)CC(=O)O)[C@H]21 | inactive | –
